High-throughput results from PubChem BioAssay.
TR SRC2 fluor cs = alters Texas Red total fluorescence, flagging assay interference | TRb/SRC2 Texas Red total fluorescence interference | actives 0.29% (n = 280,000) | Potency, µM (titrated, usually from 106 µM), for the others: at the highest dose fluorescence change, negative = quenching; active = well fitted curve in either direction with a large enough effect; inconclusive = small, poorly fitted or top-dose-only effect
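Human TRβ ligand-binding domain (0.6 uM) and Texas Red SRC2 peptide (20 nM) in Tris buffer with 1 uM T3 and 5% DMSO were incubated with pinned compound for 5 hr at ambient temperature. Total fluorescence was computed as S + 2P (555/632 nm).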
Tau ThT inhib = tau fibrillization inhibition (ThT binding). P10636. recombinant tau K18 P301L, heparin-induced fibrillization, ThT fluorescence. Potency, µM (doses to about 57.4 µM), for the others: top-dose activity, negative = inhibition, actives largely listed as inhibitors. actives 2.1% (n = 270,000). AID 1460; also: nearly all actives have a fitted effect of over 55% in size
Target sequence (P10636 561-689 P618L limits assumed): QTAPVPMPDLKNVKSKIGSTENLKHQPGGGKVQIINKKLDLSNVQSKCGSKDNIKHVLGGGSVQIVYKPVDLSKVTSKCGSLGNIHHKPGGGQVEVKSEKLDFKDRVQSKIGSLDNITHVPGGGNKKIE
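K18 P301L tau (15 uM + 0.24 uM Alexa 594-tagged), heparin 20 uM, NaOAc pH 7, 6 h 37 C; ThT 30 uM, 1 h RT, ex 450/em 510 nm.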
Tau fluor counter = counter-screen for tau fibril formation inhibitors; tau K18 P301L Alexa594 fluorescence, heparin fibrillization; Potency, µM (highest dose often 57.7 µM), for inactives: at the top dose activity change, negative = decrease; actives 0.93% (n = 280,000); also: nearly all actives have a fitted effect of over 55% in size
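Human tau K18 P301L (15 uM unlabeled, 0.24 uM Alexa 594-labeled) in 100 mM sodium acetate pH 7 with 20 uM heparin, 6 hr at 37 C. ThT 30 uM added, 1 hr ambient; Alexa 594 FP and total fluorescence read at 555/632 nm.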
Tau fibril FP = inhibitors of human tau fibril formation; P10636; K18 P301L tau heparin fibrillization, Alexa594 FP, 6 h; Potency, µM (doses to about 57.7 µM), without a hit: top-dose activity, negative = inhibition, most hits filed as inhibitors; actives 0.39% (n = 280,000); AID 1468; also: nearly all actives have a fitted effect of over 55% in size
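FP of Alexa 594-tau after heparin (20 uM) induction. Substrate: human K18 P301L, 15 uM unlabeled, 0.24 uM labeled. Buffer 100 mM sodium acetate pH 7. 6 hr, 37 C.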
TRb-SRC2 inh = inhibitors of human thyroid hormone receptor beta-SRC2 interaction; P10828; actives 0.065% (n = 280,000); Potency, µM (titrated, usually from 106 µM), without a hit: top-dose activity change, negative = inhibition, most hits filed as inhibitors; AID 1469; TRbeta-SRC2 peptide binding, fluorescence polarization; receptor liganded with 1 µM T3;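 also: plate controls were bound peptide for no effect and peptide without receptor for full effect; nearly all actives have a fitted effect of over 50% in size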
Target sequence (P10828 whole entry, looked up): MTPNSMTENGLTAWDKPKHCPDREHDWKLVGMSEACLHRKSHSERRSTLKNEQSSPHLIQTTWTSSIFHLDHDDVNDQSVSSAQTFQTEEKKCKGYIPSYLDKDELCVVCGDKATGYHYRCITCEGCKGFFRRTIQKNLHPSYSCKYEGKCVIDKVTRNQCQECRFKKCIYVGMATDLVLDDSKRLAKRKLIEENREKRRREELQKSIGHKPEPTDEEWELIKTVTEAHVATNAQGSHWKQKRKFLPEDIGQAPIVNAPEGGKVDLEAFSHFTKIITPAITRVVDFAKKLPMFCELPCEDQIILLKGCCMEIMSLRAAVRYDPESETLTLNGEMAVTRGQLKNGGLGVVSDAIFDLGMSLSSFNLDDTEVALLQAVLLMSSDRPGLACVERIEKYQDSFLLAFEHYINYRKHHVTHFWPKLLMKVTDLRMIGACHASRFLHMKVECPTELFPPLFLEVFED
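Each compound concentration gave % activity, normalized to unbound and bound Texas Red SRC2 controls, from polarization read after 5 hr ambient incubation with T3-loaded human TRb LBD.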
JMJD2E inh = JMJD2E (human) inhibition; B2RXH2; JMJD2E catalytic domain, FDH-coupled NADH fluorescence (FDH is formaldehyde dehydrogenase); Potency, µM (doses to about 57.1 µM), without a hit: top-dose activity change, negative = inhibition, usual class: inhibitors; actives 1.6% (n = 230,000); AID 2147; active = well fitted inhibition curve with a large enough effect, not every such curve was filed as active; inconclusive = small, poorly fitted or top-dose-only effect, or another doubt; inactive = no such curve, though single readings can be large or run the other way;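 also: 0% = wells with enzyme and -100% = buffer wells without enzyme; nearly all actives have a fitted effect of over 50% in size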
The depositor's hits bear a star; ? = inconclusive; . = no result given; [ ] = another dose, or the depositor's remark. An excerpt weighted towards active compounds, which were near 3.5% of everything screened. Unless noted, calls follow the shape of the dose curve; as a rule, active = well fitted curve in the direction sought with a large enough effect; inconclusive = small, poorly fitted or top-dose-only effect, or another doubt; inactive = no such curve, though single readings can be large; an effect the other way counts as inactive or inconclusive. Unless noted, % is scaled to controls: 0 for no effect and ±100 for the full control effect; potency is read from the fitted curve at half-maximal effect.

SMILES	TR SRC2 fluor cs	Tau ThT inhib	Tau fluor counter	Tau fibril FP	TRb-SRC2 inh	JMJD2E inh
CCOc1ccc(NC(=O)CN(C)S(=O)(=O)c2cccs2)cc1	-6%	-13%	-3%	4%	3%	-2%
Cc1cccc([C@@H]2CN(C)CCc3c2cc(O)c(O)c3Cl)c1	0%	-19%	-18%	-2%	-8%	14µM*
COc1ccc2c(c1)C(=NN)c1cc(OC)ccc1-2	-7%	10µM*	?	0%	0%	0%
COC(=O)c1ccccc1NC(=O)Cn1c(=O)n(CCC(=O)NC2CCN(Cc3ccccc3)CC2)c(=O)c2ccccc21	-1%	.	-29%	6%	2%	-4%
O=C(O)C1Cc2[nH]cnc2C(c2ccccc2O)N1 (stereo unspecified)	-3%	-6%	-2%	-2%	4%	32µM*
COc1ccc(/C=C/C(=O)c2ccccc2O)cc1CN1CCOCC1	-1%	-19%	-5%	1%	0%	-6%
O=C(NCc1ccccc1)c1c[nH]c2ccc(S(=O)(=O)Nc3ccc4c(c3)OCCO4)cc2c1=O	-2%	-10%	10µM*[quencher]	?	3%	0%
COc1ccc(Nc2nc3ccc(OC)cc3s2)cc1	-3%	13µM*	14µM*[quencher]	-9%	3%	-3%
COc1ccccc1-c1noc(-c2ccc(NC(C)C)c([N+](=O)[O-])c2)n1	1%	2%	-11%	-14%	9%	.
COc1cccc(NC(=O)Nc2cc(Cl)ccc2C)c1	-3%	-14%	-25%	?	2%	11%
CC1(C)Cc2[nH]c(=S)c(C#N)cc2CO1	1%	-14%	5%	-4%	-3%	13µM*
CC(C)COc1ccc(C(=O)Nc2cccc(-c3nc4ccccc4[nH]3)c2)cc1	-11%	?	7.9µM*[quencher]	20µM*	-4%	.
CCCCCOCC1CC(C/C(C)=N/NC(N)=O)(C(=O)OCC)C(=O)O1 (stereo unspecified)	-1%	-7%	-3%	1%	-3%	-9%
O=C(Nc1ccccc1Br)c1ccc(OC(=S)N2CCOCC2)cc1	-2%	-8%	-10%	-9%[2.34 µM]	-7%	-1%
O=C(Nc1ccccc1)Nc1csc2ccccc12	-4%	?	11µM*[quencher]	?	1%	3%
CCOc1ccc2c(c1)n([O-])c1c([n+]2=O)CCCC1	-2%	20µM*	-22%	?	0%	?
Cc1nn(-c2ccccc2)c(Cl)c1/C=C1/C(=N)N2N=C(C(C)C)SC2=NC1=O	-1%	?	0%	0%	-1%	?
C=CCCC(=O)Nc1nc(C)c(-c2csc(Nc3cccc(OC)c3)n2)s1	1%	14µM*	?	?	-8%	-25%
O=C(NN=C1c2ccccc2-c2ccccc21)c1ccccc1	-6%	22µM*	-22%	?	-3%	-26%
COc1ccc(-c2nc(-c3cccs3)c(-c3cccs3)[nH]2)cc1OC	-11%	?	10µM*[quencher]	10%	1%	?
O=c1cc(-c2ccc(O)c(O)c2)oc2cc(O)c(C3OC(CO)C(O)C(O)C3O)c(O)c12 (stereo unspecified)	-6%	?	-16%	-18%	-1%	14µM*
CC(=O)Nc1ccc(N=Cc2nc(-c3ccc(C)cc3)oc2O)cc1	-2%	4.5µM*	?	1%	2%	-2%
O=[N+]([O-])c1ccc(-c2cnc(SC(c3ccccc3)c3ccccc3)[nH]2)cc1	-2%	?	4µM*[quencher]	?	-8%	-4%
Cc1ccccc1N1C(=O)c2cccc([N+](=O)[O-])c2C1=O	-4%	1%	3%	0%	4%	-15%
COc1ccc(Nc2ccc(Nc3ccc(OC)cc3)nn2)cc1	-4%	?	-25%	6%	2%	-4%
SMILES	TR SRC2 fluor cs	Tau ThT inhib	Tau fluor counter	Tau fibril FP	TRb-SRC2 inh	JMJD2E inh
CCOC(=O)N1CCN(Cc2ccc(O)c3ncccc23)CC1	-3%	?	-23%	4%	4%	13µM*
N#CC1=C2SCN(Cc3ccccc3)CN2C(=O)CC1c1ccc2c(c1)OCO2 (stereo unspecified)	2%	20µM*	-23%	?	-18%	?
CC(C)COC(=O)c1cccc2c1-c1ccccc1/C2=N\O	-3%	-5%	-29%	28µM*	-6%	-21%
Cc1ccc2cc(C(c3nnnn3Cc3ccccc3)N3CCc4ccccc43)c(=O)[nH]c2c1C (stereo unspecified)	0%	-15%	-20%	7%	1%	-10%
CCOc1ccc(S(=O)(=O)NCCOC)cc1C	-3%	8%	4%	-2%	0%	-2%
Cc1ccc(C2C3=C(CC(C)(C)CC3=O)NC3=C2C(=O)c2ccccc23)cc1 (stereo unspecified)	-3%[53 µM]	?	?	7%	3%[53 µM]	0%
CC(C)=Cc1oc2ccc([N+](=O)[O-])cc2c1N1CCOCC1	1%	3%	-5%[2.34 µM]	-4%[2.34 µM]	0%	-9%
CCOc1ccc(N(CC)S(=O)(=O)N2CCCC(C(=O)NCc3ccccc3OCC)C2)cc1 (stereo unspecified)	0%	-16%	-14%	6%	-1%	.
NC(=S)N/N=C/c1c(O)ccc2ccccc12	-2%	.	?	7%	1%	7.1µM*
COc1ccc(C(=O)/C=C/c2ccc(N3CCCCC3)c([N+](=O)[O-])c2)cc1	-1%	7.9µM*	?	12%	-7%	-3%
CC(=O)c1ccc(OC2C(O)COC2/C=C/c2ccc(Cl)cc2)cc1 (stereo unspecified)	-12%[11.2 µM]	-8%[11.5 µM]	-6%[11.6 µM]	-9%[11.6 µM]	4%[11.2 µM]	.
CCc1cccc2c(C(=O)COC(=O)/C=C/c3ccc(O)c(OC)c3)c[nH]c12	2%	?	16µM*[quencher]	-9%	1%	?
CCOC(=O)c1c(C)[nH]c(C2=NNC(=NC3CC3)SC2)c1C	-1%	16µM*	?	?	-5%	-4%
O=C(Cn1c(=O)n(Cc2nc(-c3ccccc3)no2)c(=O)c2cc3c(cc21)OCO3)Nc1ccc(Cl)cc1	-3%	24%	-11%	20µM*	-1%	.
CN(C)S(=O)(=O)c1cccc(NC(=O)COC(=O)CNC(=O)c2ccccc2F)c1	-1%	-4%	-9%	-7%	2%	1%
COc1ccc(-c2cc(C(=O)Nc3ccc4c(c3)OCO4)no2)cc1OC	?	?	-15%	3%	-4%	.
